# Laboratory results taken from PubChem BioAssay (NCATS).
# Values without a mark were called inactive. For part of these data: Entries with a potency or affinity are not part of this list. Active and inactive are the calls of the source. No rule for the calls is given here.
# Legend:
# [1] = Ebola virus entry assay, green fluorescence channel
# [2] = Ebola virus entry assay, blue channel fluorescence
# [3] = Ebola virus entry assay, ratio channel
# [4] = Ebola virus entry assay, green channel fluorescence
# [5] = Ebola virus entry assay, reporter ratio channel; Channel type: primary
# [6] = Ebola virus entry assay, blue channel (ratio component)
# For efficacy in this document: 0% is about no effect.
SMILES,efficacy [1] [%],outcome [2],outcome [3],outcome [4],outcome [5],outcome [6],AC50 [2],AC50 [3],AC50 [5]
CN(C)C(=O)Nc1ccc(Cl)c(Cl)c1,15.7,inactive,inactive,inactive,inactive,inactive,,,
CCn1ccnc1CC1COc2ccccc2O1 (stereo not given),-17.5,inactive,inactive,inactive,inactive,inactive,,,
CS(=O)(=O)c1ccc(-c2cn3ccccc3n2)cc1,-11.6,inactive,inactive,inactive,inactive,inactive,,,
CC(O)COc1ccccc1 (stereo not given),11.7,inactive,inactive,inactive,inactive,inactive,,,
O=c1ccc2ccccc2o1,11.1,inactive,inactive,inactive,inactive,inactive,,,
C/C(=C(\CCOP(=O)(O)O)SC(=O)c1ccccc1)N(C=O)Cc1cnc(C)nc1N,-17.4,inactive,inactive,inactive,inactive,inactive,,,
N#Cc1cc(NC(=O)C(=O)O)c(Cl)c(NC(=O)C(=O)O)c1,18.8,inactive,inactive,inactive,inactive,inactive,,,
OC[C@H]1O[C@@H](O[C@@H]2[C@@H](CO)O[C@](O)(CO)[C@H]2O)[C@H](O)[C@@H](O)[C@H]1O,-16.4,inactive,inactive,inactive,inactive,inactive,,,
CCN(CC)CCNC(=O)c1cc(Br)c(N)cc1OC,15.9,inactive,inactive,inactive,inactive,inactive,,,
CC1(C)OC[C@@H](COC(=O)CCc2ccc(OC[C@@H](O)CNCCNC(=O)N3CCOCC3)cc2)O1,-15.7,inactive,inactive,inactive,inactive,inactive,,,
N[C@H]1CN(c2c(F)cc3c(=O)c(C(=O)O)cn(C4C[C@@H]4F)c3c2Cl)CC12CC2 (stereo not given in full),-25.5,inactive,inactive,inactive,inactive,inactive,,,
COc1ccc([C@@H]2Sc3ccccc3NC(=O)[C@@H]2O)cc1,-10.4,inactive,inactive,inactive,inactive,inactive,,,
CC1(C)[C@@H](OC(=O)CCC(=O)O)CC[C@]2(C)[C@H]3C(=O)C=C4[C@@H]5C[C@@](C)(C(=O)O)CC[C@]5(C)CC[C@@]4(C)[C@]3(C)CC[C@@H]12,12.7,inactive,inactive,inactive,inactive,inactive,,,
CCN[C@@H]1C[C@H](N)[C@@H](OC2OC(CN)=CCC2N)[C@H](O)[C@H]1O[C@H]1OC[C@](C)(O)[C@H](NC)[C@H]1O (stereo not given in full),-8.89,inactive,inactive,inactive,inactive,inactive,,,
COc1cc(NS(=O)(=O)c2ccc(N)cc2)ncn1,14.9,inactive,inactive,inactive,inactive,inactive,,,
COc1ccccc1OC(=O)Oc1ccccc1OC,-25.8,inactive,inactive,inactive,inactive,inactive,,,
CC(C)C(=O)Nc1cccc(C2CN3CCSC3=N2)c1 (stereo not given),-12.5,inactive,inactive,inactive,inactive,inactive,,,
CC(C)C(=O)OCc1cccc(OC(=O)[C@@H]2N3C(=O)[C@@H](NC(=O)Cc4ccccc4)[C@H]3SC2(C)C)c1,-28.9,inactive,inactive,inactive,inactive,inactive,,,
COc1ccnc2c1CCCCC2S(=O)c1nc2ccccc2[nH]1 (stereo not given),-22.9,inactive,inactive,inactive,inactive,inactive,,,
CC(=O)N[C@H]1[C@H]([C@H](O)[C@H](O)CO)OC(C(=O)O)=C[C@@H]1N=C(N)N,-18.6,,inactive,inactive,inactive,inactive,2.82 µM (active),,
N[C@@H](Cc1ccc(O)cc1)C(=O)O,37.7,inactive,inactive,inactive,inactive,inactive,,,
O=C(O)Cc1ccc2c(c1)C(=O)c1ccccc1CO2,17,inactive,inactive,inactive,inactive,inactive,,,
Cc1ncc([N+](=O)[O-])n1C,20.2,inactive,inactive,inactive,inactive,inactive,,,
COCCOC(=O)C1=C(C)NC(C)=C(C(=O)OC/C=C/c2ccccc2)C1c1cccc([N+](=O)[O-])c1 (stereo not given),17.5,inactive,inactive,inactive,inactive,inactive,,,
COc1ccc(C(Cl)=C(c2ccc(OC)cc2)c2ccc(OC)cc2)cc1,25.3,inactive,inactive,inactive,inactive,inactive,,,
NCC(=O)O,13.7,inactive,inactive,inactive,inactive,inactive,,,
COc1ccc2cc(C=O)ccc2c1,-11.5,inactive,inactive,inactive,inactive,inactive,,,
C[C@]12C=CC(=O)C=C1CC[C@H]1[C@@H]3C[C@@H](O)[C@](O)(C(=O)CO)[C@@]3(C)C[C@H](O)[C@@]12F,17,inactive,inactive,inactive,inactive,inactive,,,

SMILES,efficacy [1] [%],outcome [2],outcome [3],outcome [4],outcome [5],outcome [6],AC50 [2],AC50 [3],AC50 [5]
NC[C@H]1O[C@H](O[C@H]2[C@H](O)[C@@H](O[C@H]3O[C@H](CO)[C@@H](O)[C@H](N)[C@H]3O)[C@H](N)C[C@@H]2N)[C@H](N)[C@@H](O)[C@@H]1O,-12.5,inactive,inactive,inactive,inactive,inactive,,,
COc1cc(C(=O)NCCCCCC(=O)O)cc(OC)c1OC,-33.5,inactive,inactive,inactive,inactive,inactive,,,
O=c1cc(CO)occ1O,16.7,inactive,inactive,inactive,inactive,inactive,,,
Cc1c(Cl)cccc1Nc1ccccc1C(=O)O,13.8,inactive,inactive,inactive,inactive,inactive,,,
NS(=O)(=O)c1cc2c(cc1Cl)NC(C1CC3C=CC1C3)NS2(=O)=O (stereo not given),-30.9,inactive,inactive,inactive,inactive,inactive,,,
CCOC(=O)[C@H](CCc1ccccc1)N[C@@H](C)C(=O)N1C(=O)N(C)C[C@H]1C(=O)O,-14.8,inactive,inactive,inactive,inactive,inactive,,,
O=C(O)COC(=O)Cc1ccccc1Nc1c(Cl)cccc1Cl,31.8,inactive,inactive,inactive,inactive,inactive,,,
N[C@@H](CSCCCO)C(=O)O,25.1,inactive,inactive,inactive,inactive,inactive,,,
Cc1cc(C(C)(C)C)c(O)c(C(C)(C)C)c1,-23,inactive,inactive,inactive,inactive,inactive,,,
O=C1c2ccccc2C(=O)C1c1ccccc1,13.2,inactive,inactive,inactive,inactive,inactive,,,
CCOc1ccc(C(=O)OCCN(CC)CC)cc1,22.6,inactive,inactive,inactive,inactive,inactive,,,
CCN(CC)CC(=O)Nc1c(C)cccc1C,11,inactive,inactive,inactive,inactive,inactive,,,
OC[C@H]1O[C@@H](OCCc2ccc(O)cc2)[C@H](O)[C@@H](O)[C@H]1O,-19,inactive,inactive,inactive,inactive,inactive,,,
CCN(CC)CC1CCCCN1CC(=O)N1c2ccccc2C(=O)Nc2cccnc21 (stereo not given),31.3,inactive,inactive,inactive,inactive,inactive,,,
COCCc1ccc(OCC(O)CNC(C)C)cc1 (stereo not given),-31.6,inactive,inactive,inactive,inactive,inactive,,,
CC(=O)N1C[C@H](O)C[C@H]1C(=O)O,24.5,inactive,inactive,inactive,inactive,inactive,,,
Nc1ccc(S(=O)(=O)Nc2nccs2)cc1,-14,inactive,inactive,inactive,inactive,inactive,,,
O=C(O)c1cccnc1Nc1cccc(C(F)(F)F)c1,-25.4,inactive,inactive,inactive,inactive,inactive,,,
COc1ccc2c(c1OC)C(=O)O[C@@H]2[C@H]1c2c(cc3c(c2OC)OCO3)CCN1C,-21,inactive,inactive,inactive,inactive,inactive,,,
C=C1C[C@H]2[C@@H]3C=C(C)C4=CC(=O)CC[C@]4(C)[C@H]3CC[C@]2(C)[C@@]1(OC(C)=O)C(C)=O,-35.6,inactive,inactive,inactive,inactive,inactive,,,
O=C(NOCC1CC1)c1ccc(F)c(F)c1Nc1ccc(I)cc1Cl,18.5,,,inactive,,inactive,7.94 µM (active),15.8 µM (active),15.8 µM (active)
CNC(=O)c1c(I)c(NC(=O)CCCCC(=O)Nc2c(I)c(C(=O)O)c(I)c(C(=O)NC)c2I)c(I)c(C(=O)O)c1I,-24,inactive,inactive,inactive,inactive,inactive,,,
CCCCCOc1ccc(C2SC(=O)NC2=O)cc1OCC (stereo not given),24.1,inactive,inactive,inactive,inactive,inactive,,,
CC1CCc2cc(F)cc3c(=O)c(C(=O)O)cn1c23 (stereo not given),-9.54,inactive,inactive,inactive,inactive,inactive,,,
O=S(=O)(c1cccc2cnccc12)N1CCCNCC1,-11.7,inactive,inactive,inactive,inactive,inactive,,,
CC(=O)/C=C/C=C1/C2CCC(C2)C1(C)C (stereo not given),-14.5,inactive,inactive,inactive,inactive,inactive,,,
O=c1[nH]c2cc(C(F)(F)F)c(N3CCOCC3)cc2n(CP(=O)(O)O)c1=O,-34.7,inactive,inactive,inactive,inactive,inactive,,,
